{"source": "PubChem BioAssay (NCATS)", "note": "Records with an inconclusive call do not appear. Values without a mark were called inactive. Calls of active or inactive are those of the source. Calls follow the shape of the dose curve; as a rule, active = well fitted inhibition curve with a large enough effect; inconclusive = small, poorly fitted or top-dose-only effect; inactive = flat fitted curve, though single readings scatter. % is scaled to controls: 0 for no effect and ±100 for the full control effect; potency is read from the fitted curve at half-maximal effect."}
{"biological_target": "Ubiquitin carboxyl-terminal hydrolase 1 (Homo sapiens) (UniProt O94782)", "sequence (O94782 whole entry, looked up)": "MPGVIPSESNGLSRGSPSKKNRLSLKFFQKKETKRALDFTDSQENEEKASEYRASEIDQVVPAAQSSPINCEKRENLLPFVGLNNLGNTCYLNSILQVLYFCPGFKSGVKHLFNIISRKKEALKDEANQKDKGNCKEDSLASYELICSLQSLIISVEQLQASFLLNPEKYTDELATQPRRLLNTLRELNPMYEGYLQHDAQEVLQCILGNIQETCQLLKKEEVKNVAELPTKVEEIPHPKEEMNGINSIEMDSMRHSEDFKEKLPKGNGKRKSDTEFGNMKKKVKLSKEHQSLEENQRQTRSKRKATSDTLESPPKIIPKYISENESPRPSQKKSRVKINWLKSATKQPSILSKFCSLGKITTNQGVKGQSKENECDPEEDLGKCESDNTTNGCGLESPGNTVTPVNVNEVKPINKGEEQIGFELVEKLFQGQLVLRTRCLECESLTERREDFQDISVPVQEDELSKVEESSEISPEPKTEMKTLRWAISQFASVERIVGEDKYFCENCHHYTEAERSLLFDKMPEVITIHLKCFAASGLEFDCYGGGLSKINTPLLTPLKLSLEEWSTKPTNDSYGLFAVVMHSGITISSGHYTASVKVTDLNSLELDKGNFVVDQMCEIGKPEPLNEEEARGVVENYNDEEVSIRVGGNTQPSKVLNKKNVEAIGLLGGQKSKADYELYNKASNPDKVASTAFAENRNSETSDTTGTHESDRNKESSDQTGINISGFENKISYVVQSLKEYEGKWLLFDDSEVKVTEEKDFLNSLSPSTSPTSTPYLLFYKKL", "assay": "Inhibitors of USP1/UAF1: Pilot qHTS (AID 504865); also: nearly all actives have a fitted effect of over 35% in size;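 as to activity change, negative = inhibition: rhodamine fluorescence freed from ubiquitin-rhodamine substrate followed over time; top concentration of the series differs between compounds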", "conditions": "purified USP1/UAF1, Ub-rhodamine cleavage fluorescence; series mostly up to 54.9 µM; activity change, negative = inhibition: at the top concentration", "procedure,_shortened": "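1nM USP1/UAF1 + cpd, 15 min RT; start w/ Ub-Rho 150nM final; kinetic FL 480/540 nm, 6 reads q60 s. Buffer 50mM HEPES pH 7.8, 0.5mM EDTA, 1mM TCEP, 0.01% Tween-20, 0.1 mg/ml BSA.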", "units": {"activity change, negative = inhibition": "%"}}
{"smiles": "CCNc1ncc2nc(-c3cn(C)c4ccccc34)c(=O)n(Cc3ccc(F)cc3)c2n1", "activity change, negative = inhibition": -10.8}
{"smiles": "N#CCCn1c(=O)c(-c2ccccc2)nc2cnc(Nc3ccccc3)nc21", "activity change, negative = inhibition": -6.54}
{"smiles": "COc1cccc(-c2nccc(NCc3cccnc3)n2)c1", "activity change, negative = inhibition": -11.6}
{"smiles": "COc1ccc(-c2nc3cnc(OC)nc3n(C)c2=O)cc1", "activity change, negative = inhibition": -24.7}
{"smiles": "COc1ncc2nc(-c3cccs3)c(=O)n(Cc3ccc(F)cc3)c2n1", "activity change, negative = inhibition": -21.3}
{"smiles": "COc1cccc(Cn2c(=O)cnc3cnc(OC)nc32)c1", "activity change, negative = inhibition": -6.41}
{"smiles": "COc1cccc(Cn2c(=O)cnc3cnc(OCc4ccccc4)nc32)c1", "activity change, negative = inhibition": -16.3}
{"smiles": "Cc1cnc(CNc2ncnc3ccc(-c4ccc5c(c4)OCO5)cc23)cn1", "activity change, negative = inhibition": -4.84}
{"smiles": "COc1ccccc1CNc1cc(-c2ccccc2C(F)(F)F)ncn1", "activity change, negative = inhibition": -7.39}
{"smiles": "COc1cccc(Cn2c(=O)c(-c3cccs3)nc3cnc(OCc4ccccc4)nc32)c1", "activity change, negative = inhibition": -7.99}
{"smiles": "c1ccc(CNc2ncncc2-c2ccc3c(c2)OCO3)cc1", "activity change, negative = inhibition": -20.2}
{"smiles": "Cc1noc(C)c1-c1nc(Nc2ccc(F)cc2)c2ccccc2n1", "activity change, negative = inhibition": -13}
{"smiles": "Cn1c(=O)c(-c2ccc(F)cc2)nc2cnc(N3CCOCC3)nc21", "activity change, negative = inhibition": -1.8}
{"smiles": "O=c1c(CCc2ccccc2)nc2cnc(N3CCOCC3)nc2n1CCc1ccccc1", "activity change, negative = inhibition": -7.35}
{"smiles": "N#Cc1ccccc1-c1ccc2ncnc(NC3CC3)c2c1", "activity change, negative = inhibition": -10.8}
{"smiles": "COc1cccc(Cn2c(=O)c(-c3cccs3)nc3cncnc32)c1", "activity change, negative = inhibition": -14.7}
{"smiles": "O=c1c(-c2ccc(F)cc2)nc2cncnc2n1-c1ccccc1", "activity change, negative = inhibition": -10.5}
{"smiles": "O=c1c(-c2ccc(Cl)cc2)nc2cnc(Nc3ccccc3)nc2n1C[C@H]1CCCO1", "activity change, negative = inhibition": -3.92}
{"smiles": "COc1ccccc1-c1cncnc1NCc1cnc(C)cn1", "activity change, negative = inhibition": -7.78}
{"smiles": "CN(C)Cc1ccccc1-c1nc(NC2CC2)c2ccccc2n1", "activity change, negative = inhibition": -4.77}
{"smiles": "CCNc1ncc2nc(-c3ccccc3)c(=O)n(CCOC)c2n1", "activity change, negative = inhibition": -14.5}
{"smiles": "CN(Cc1ccco1)c1ncnc2ccc(-c3ccccc3C#N)cc12", "activity change, negative = inhibition": -36.1}
{"smiles": "CCNc1ncc2nc(-c3ccc(F)cc3)c(=O)n(C[C@H]3CCCO3)c2n1", "activity change, negative = inhibition": -11}
{"smiles": "CCNc1ncc2nc(-c3cc(F)cc(F)c3)c(=O)n(CCc3ccccc3)c2n1", "Potency": "20 µM (active)"}
{"smiles": "COc1cccc(-c2cc(NCc3ccccc3)ncn2)c1", "activity change, negative = inhibition": -25.9}
{"smiles": "c1ccc(CNc2ncncc2-c2cccnc2)cc1", "activity change, negative = inhibition": -11.1}
{"smiles": "COc1ccc(-c2nc3cnc(OC)nc3n(CCC#N)c2=O)cc1", "activity change, negative = inhibition": -15.5}
{"smiles": "N#Cc1cccc(-c2nccc(NCc3cccs3)n2)c1", "activity change, negative = inhibition": -22.3}
{"smiles": "Cc1ccccc1-c1cncnc1NCc1cccnc1", "activity change, negative = inhibition": -10.1}
{"smiles": "COc1ccc(Oc2ncc3nc(-c4cn(C)c5ccccc45)c(=O)n(C)c3n2)cc1", "activity change, negative = inhibition": -10.4}
{"smiles": "CN(C)c1ccc(-c2cncnc2N(C)Cc2ccco2)cc1", "activity change, negative = inhibition": -13.4}
{"smiles": "COc1ncc2nc(-c3cn(C)c4ccccc34)c(=O)n(CCC#N)c2n1", "activity change, negative = inhibition": -11.5}
